Source: ChEMBL document CHEMBL3988442, “University of Dundee, Small-Polar-MMV Screening Library” (2021)

system: Trypanosoma cruzi; assay: Trypanosoma cruzi phosphomannomutase and mannose-1-phosphate guanylyltransferase assay; assay type: functional; design: scale not given: direction of the effect not stated beside the values; conditions: 10 µM

Row | Structure (SMILES) | Percent Effect [%]
1 | CCN(C(c1cccnc1)c1ccc2c(c1)CCO2)S(C)(=O)=O (centres undefined) | 6.75
2 | CCOCCCC(=O)NCCC(=O)N1CCN(c2ccccn2)CC1 | -3.99
3 | CCOc1ccc(C(=O)NS(=O)(=O)c2cncc(Br)c2)cc1OC | 10.6
4 | c1ncn(CC2CCCCN2Cc2noc(C3CC3)n2)n1 (centres undefined) | -1.69
5 | COC(=O)c1ccc2ccn(CC3CCCO3)c(=O)c2c1 (centres undefined) | 0.979
6 | CC(C)C(=O)N1CCN(C(=O)CCc2nnc(-c3ccccc3)o2)CC1 | -4.06
7 | CCNC(c1cccnc1)c1cc(C)cc(C)c1 (centres undefined) | 2.15
8 | NC(=O)C1(Cc2ccccc2-c2ccccc2)CCCN(CC2CC2)C1 (centres undefined) | 3.15
9 | CC(C(=O)Nc1cccc(N2CCCCC2)c1)n1cncn1 (centres undefined) | 3.11
10 | O=C(C1CC1)N1CCC(c2nc(O)c3c(n2)CCN(C2CCCC2)C3)C1 (centres undefined) | -4.33
11 | Cn1cc(CN2CCn3cc(CNC(=O)C4CCC4)nc3C2)cn1 | -0.386
12 | CN1N=C(C(=O)Nc2cc(F)ccc2OCC2CCCO2)CCC1=O (centres undefined) | 7.3
13 | CC(Cn1cccn1)NCc1nc(-c2cccc(Cl)c2)no1 (centres undefined) | 4.76
14 | Cn1nc(C2CCN(C(=O)Cc3cccc(F)c3)CC2)c2cccnc21 | 4.35
15 | O=C(CN1CCCC(O)C1)NC(=O)NCc1cccs1 (centres undefined) | -5.16
16 | O=C(Cn1cnnn1)N1CCCCC1Cn1cccn1 (centres undefined) | -6.52
17 | O=C(NCC1CC1)C1=NOC2(CCN(Cc3ccc4c(c3)OCO4)C2)C1 (centres undefined) | -2.51
18 | O=C(NC[C@@H]1CCCN1)c1cc(COc2cccc(C(F)(F)F)c2)[nH]n1 | 2.62
19 | CO[C@H]1CN(C(=O)c2ccc3oc(C)cc3c2)CC[C@@]12CCCO2 | 0.593

molecular target: T1, Arginase-2, mitochondrial (Homo sapiens) (UniProt P78540); assay: in vitro enzyme assay to detect the production of urea directly proportional to the activity of Arginase II; assay type: functional; design: scale not given: in the data most compounds retested in dose-response had high values; conditions: 33.3 µM
T1 sequence (whole entry): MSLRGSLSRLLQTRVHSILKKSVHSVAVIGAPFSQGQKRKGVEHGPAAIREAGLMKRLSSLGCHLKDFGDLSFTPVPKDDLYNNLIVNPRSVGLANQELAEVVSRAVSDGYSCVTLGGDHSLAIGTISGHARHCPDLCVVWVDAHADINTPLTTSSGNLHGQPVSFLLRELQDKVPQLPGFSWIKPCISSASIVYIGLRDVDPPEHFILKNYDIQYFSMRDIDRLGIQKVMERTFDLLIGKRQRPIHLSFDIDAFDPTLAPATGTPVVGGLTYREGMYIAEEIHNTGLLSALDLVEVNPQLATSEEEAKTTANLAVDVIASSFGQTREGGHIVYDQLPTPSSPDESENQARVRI

Row | Structure (SMILES) | Percent Effect [%]
20 | Cn1c(NCC(O)c2ccc(F)cc2F)c(C#N)c(=O)n(C)c1=O (centres undefined) | 6.46
21 | CC(CNC(=O)N1CCSCC1)Cc1cccs1 (centres undefined) | -2.08
22 | NC(=O)COc1cccc(C(=O)N2CCCC(n3ccnc3)C2)c1 (centres undefined) | 0.554
23 | CCC(O)CNC(=O)c1coc(COc2ccc3sc(C)nc3c2)n1 (centres undefined) | -2.73
24 | CCNC(=O)N1CCC2(C1)c1ccccc1S(=O)(=O)N2CCC(C)C (centres undefined) | -52.5
25 | Cc1ccc(C(CNCc2cnn(C(C)C)c2)N2CCOCC2)s1 (centres undefined) | -2.5
26 | COc1cccc(C(=O)Nc2cc(CC(C)C)nn2C)c1 | -6.41
27 | Cc1cc(F)ccc1CN1CCCC2(C1)OCCO2 | 1.67
28 | CCN(Cc1ccco1)C(=O)Nc1cc(C(F)(F)F)c[nH]c1=O | 0.719
29 | O=C(c1ccccc1OCC1CC1)N1CCCC(n2ccnc2)C1 (centres undefined) | 5.81
30 | Cn1nc(CNC(=O)NCc2ccc(Cl)cc2)c2c1CCOC2 | -7.1
31 | O=C(NCC(Cc1cccc(F)c1)N1CCCC1=O)c1ccccc1 (centres undefined) | 0
32 | CSCC(C)(O)CNC(=O)c1ccc(Br)cc1F (centres undefined) | 3.23
33 | CCN1CCC(c2nc3ccc(NC(C)C)cn3n2)CC1 | -1.25
34 | COc1ccc(Oc2cncc(C3CCCN3C(C)=O)n2)cc1 (centres undefined) | 0.696
35 | CCn1nc(C)c(CNC(=O)c2cn(CCC3CCCCN3)nn2)c1C (centres undefined) | 5.21
36 | N#Cc1ccc(N2CCN(C(=O)c3cc(C4CC4)[nH]n3)CC2)c(F)c1 | -4.99
37 | CNS(=O)(=O)c1ccc(C(=O)N2CCCC2c2ccccc2)o1 (centres undefined) | -3.6

Row | Structure (SMILES) | Percent Effect [%]
38 | CC(=O)c1c(F)cccc1N1CCC(CS(N)(=O)=O)CC1 | -2
39 | Cc1ccc(CC(=O)NC(C)C(=O)N2CCS(=O)(=O)CC2)cc1 (centres undefined) | -1.91
40 | CCN(C(c1cccnc1)c1ccc2c(c1)CCO2)S(C)(=O)=O (centres undefined) | -6.79
41 | CCOCCCC(=O)NCCC(=O)N1CCN(c2ccccn2)CC1 | -4.73
42 | CCOc1ccc(C(=O)NS(=O)(=O)c2cncc(Br)c2)cc1OC | 3.81
43 | c1ncn(CC2CCCCN2Cc2noc(C3CC3)n2)n1 (centres undefined) | -1.92
44 | COC(=O)c1ccc2ccn(CC3CCCO3)c(=O)c2c1 (centres undefined) | 12.3
45 | CC(C)C(=O)N1CCN(C(=O)CCc2nnc(-c3ccccc3)o2)CC1 | 4.94
46 | CCNC(c1cccnc1)c1cc(C)cc(C)c1 (centres undefined) | -4.52
47 | NC(=O)C1(Cc2ccccc2-c2ccccc2)CCCN(CC2CC2)C1 (centres undefined) | 0.233
48 | CC(C(=O)Nc1cccc(N2CCCCC2)c1)n1cncn1 (centres undefined) | -3.61
49 | O=C(C1CC1)N1CCC(c2nc(O)c3c(n2)CCN(C2CCCC2)C3)C1 (centres undefined) | 1.17
50 | Cn1cc(CN2CCn3cc(CNC(=O)C4CCC4)nc3C2)cn1 | -31
51 | CN1N=C(C(=O)Nc2cc(F)ccc2OCC2CCCO2)CCC1=O (centres undefined) | -6.41
52 | CC(Cn1cccn1)NCc1nc(-c2cccc(Cl)c2)no1 (centres undefined) | 0
53 | Cn1nc(C2CCN(C(=O)Cc3cccc(F)c3)CC2)c2cccnc21 | -0.232
54 | O=C(CN1CCCC(O)C1)NC(=O)NCc1cccs1 (centres undefined) | -3.55
